Assay outcomes: PubChem, National Center for Advancing Translational Sciences (NCATS)
Pf growth 48h – inhibits P. falciparum growth in the first generation, 48 h; P. falciparum luciferase growth in erythrocytes, 48 h; 310,000 tested, 5.9% active; Potency, µM (doses to about 28.7 µM), inactives show at the highest dose activity change, negative = inhibition, most hits filed as inhibitors; AID 504832; further: potency means the concentration at half of the fitted maximal effect
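Here the parasites carry a stable luciferase gene and grow inside erythrocytes in Albumax-based RPMI medium with compound for one erythrocytic cycle. Activity is scored as loss of luminescent signal.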
Sm TGR inh – blocks Schistosoma mansoni thioredoxin glutathione reductase. Q962Y6. purified TGR, DTNB reduction, TNB absorbance 405 nm. Potency, µM (doses to about 114 µM), for inactives: at the top dose activity change, negative = inhibition, hits mostly inhibitors. 360,000 tested, 3% active. AID 485364; further: potency means the concentration at half of the fitted maximal effect; nearly all actives have a fitted effect of over 60% in size
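TGR 20 nM + NADPH 100 uM (dispensed conc.), cpd preinc 15 min RT; start with NADPH (500 uM addition) then DTNB (15 mM addition). Kinetic TNB absorbance, 405 nm filter. Four-parameter Hill fit across titration.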
Giardia FBPA inh – blocks Giardia fructose-bisphosphate aldolase activity; AID 2451; Potency, µM (series often up to 59.6 µM), for inactives: at the top dose activity, negative = inhibition, usual class: inhibitors; purified Giardia FBPA; A8B2U2; 290,000 tested, 0.71% active; further: potency means the concentration at half of the fitted maximal effect; nearly all actives have a fitted effect of over 55% in size
Target sequence (A8B2U2 whole entry, looked up): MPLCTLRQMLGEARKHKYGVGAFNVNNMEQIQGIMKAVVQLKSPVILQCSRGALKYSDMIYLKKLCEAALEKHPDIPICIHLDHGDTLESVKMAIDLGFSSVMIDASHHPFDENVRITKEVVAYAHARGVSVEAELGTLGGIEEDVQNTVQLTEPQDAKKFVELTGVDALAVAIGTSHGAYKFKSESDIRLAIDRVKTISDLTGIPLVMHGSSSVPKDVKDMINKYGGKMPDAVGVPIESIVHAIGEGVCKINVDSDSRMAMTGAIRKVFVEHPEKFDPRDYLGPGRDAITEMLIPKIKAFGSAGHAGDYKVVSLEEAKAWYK
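Giardia FBPA (40 nM reagent) was preincubated 10 min at RT with compound (up to 57.5 uM final), then substrate plus GAPDH/TPI/NAD/arsenate coupling system with diaphorase/resazurin was added; resorufin fluorescence (525/598 nm) was read after 20 min.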
HCMV inh – blocks human cytomegalovirus replication; 410,000 tested, 4.5% active; HFF cells, HCMV-luciferase reporter, 72 h; active compounds read low; AID 1259415; activity change, negative = inhibition, % at 57.5 µM; in the data active means activity change below about -60%; inconclusive means no clear call, values can overlap the other calls; inactive means above about -39%
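Two compound doses tested in HFFs infected with HCMV-luciferase, MOI 1 PFU/cell, 72 h at 37C. Lysate luminescence read with OneGlo; data normalized against buffer-only and 10uM Salinomycin inhibitor controls.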
Pf growth 96h – P. falciparum growth inhibition at 96 hour, primary screen for plastid delayed-death inhibitors | P. falciparum luciferase reporter growth, 96 h | Potency, µM (doses to about 28.7 µM), for the others: top-dose activity change, negative = inhibition, most hits filed as inhibitors | 320,000 tested, 6.9% active | AID 504834; further: potency means the concentration at half of the fitted maximal effect
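Two-generation exposure (96 h) targets delayed-death phenotype. Reporter parasites carrying integrated firefly luciferase, in red cells at 2% hematocrit and 0.05% parasitemia final, kept at 37 C, 5% CO2; luminescence loss indicates inhibition.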
An asterisk follows results filed as active; ? = inconclusive; / = no result given; [ ] = remark or other dose. In the library only some 14% were active in any assay of this set; here they are far more common. Unless noted, the call rests on the fitted dose curve; in most records, active means well fitted curve in the direction sought with a large enough effect; inconclusive means small, poorly fitted or top-dose-only effect, or another doubt; inactive means no such curve, though single readings can be large; an effect the other way counts as inactive or inconclusive. On the % scale 0 is the no-effect control and ±100 the full control effect.

SMILES	Pf growth 48h	Sm TGR inh	Giardia FBPA inh	HCMV inh	Pf growth 96h
Cc1ccc(N(CC(=O)Nc2ccc(C)cc2C)S(=O)(=O)N2CCCC2)cc1	/	0.0%	-0.1%	-10.5	?
CC1=C(C(=O)Nc2ccc(F)cc2F)C2(CCN(C(C)C)CC2)OC1=O	/	3.3%	/	7.4	/
O=C(C1CCN(S(=O)(=O)Cc2ccccc2)CC1)N1CCN(c2cccc(Cl)c2)CC1	/	-10.5%	/	11.9	/
CC(C(=O)NCc1ccco1)n1nc(-c2ccccc2)c2cc(Cl)ccc21 (stereo unspecified)	/	-22.3%	-0.7%	?	?
COc1ccc(/C(O)=C2/C(=O)C(=O)N(c3ccccn3)C2c2ccc(F)cc2)cc1 (stereo unspecified)	-12.1%	-16.2%	1.8%	-11.8	6.57µM*
Cc1ccc(S(=O)(=O)c2nc(-c3ccccc3F)oc2N2CCCCC2)cc1	/	44.7µM*	/	-9.3	/
CN(C)c1nc(-c2ccccn2)nnc1-c1ccccc1	/	-0.5%	?	-102.8*	2.08µM*
CCc1ccc(N2C(=O)c3cc(N4CCOCC4)c([N+](=O)[O-])cc3C2=O)cc1	4.3%	-6.3%	2.3%	/	7.38µM*
Cc1ccc(N2CS(=O)(=O)/C(=C/N(C)C)C2=O)cc1	2.62µM*	8.6%	-0.5%	44.8	219.3%
COc1cc(CNc2ccc(N3CCCC3)cc2)ccc1OCc1ccccc1F	?	?	4.5%	/	?
S=c1[nH]c(-c2ccccc2)cn1/N=C/c1ccc(Br)cc1	?	10.4%	4.4%	-28.8	?
Cc1cccc(Nc2nc(N)c([N+](=O)[O-])c(N3CCCC(C)C3)n2)c1 (stereo unspecified)	11.7µM*	-11.5%	-6.1%	-77.3*	?
CCCN1C(=O)C(O)(CC(=O)c2ccc(CC)cc2)c2ccccc21 (stereo unspecified)	/	8.4%	/	-12.4	/
COc1cccc(CNCCc2cccc(F)c2)c1OC	-16.7%	?	?	-2.5	4.15µM*
COc1cc(/C=N/Nc2nc3c(c(=O)n(C)c(=O)n3C)n2Cc2ccccc2)ccc1OC(=O)c1ccco1	10.4µM*	-11.2%	?	38.9	9.28µM*
CCOC(=O)CN(C(=O)CNC(=O)c1ccco1)C(C(=O)NC1CCCCC1)c1cccnc1 (stereo unspecified)	20.5%	-9.4%	6.3%	-17.5	-14.8%
CCOc1cc(/C=N\NC(=O)Cn2nnc3ccccc32)ccc1O	7.6%	6.1%	4.4%	1.9	17.0%
CCCCCc1cc(=O)oc2c(C(CCN(CC)CC)c3ccc(N(C)C)cc3)c(OC)cc(OC)c12 (stereo unspecified)	?	-7.0%	-29.8%	-75.2*	?
COc1ccc(NS(=O)(=O)c2ccc(NC(=S)NC(=O)c3ccc(Br)cc3)cc2)nn1	18.8%	39.8µM*	-6.0%	21.0	11.7µM*
CC(C)[C@@H]1NC(=O)c2cc([N+](=O)[O-])cc(F)c2NCCC[C@@H](C(N)=O)NC(=O)[C@H](CO)NC1=O	24.5%	-3.9%	18.3%	/	9.28µM*
O=C(c1cc(-c2ccc(O)cc2)on1)N1CCN(c2ccc(F)cc2)CC1	-13.9%	-17.6%	-3.2%	-62.6*	44.8%
O=c1c([N+](=O)[O-])c(N2CCOCC2)c2ccccc2n1Cc1ccccc1	?	17.7%	-5.3%	-66.7*	23.1%
COc1cc(Cl)c(C)cc1NC(=O)c1cnc2c(-c3cccc(C)c3)c(C)nn2c1C	/	-6.7%	/	-2.4	/
S=c1[nH]nc(-c2ccncc2)n1/N=C/c1cn(-c2ccccc2)nc1-c1ccc(Cl)cc1	?	-2.2%	8.4%	-18.6	?
CC(=O)c1ccc(C2C=CC(Oc3ccc(F)cc3C)C(CO)O2)cc1 (stereo unspecified)	/	/	-6.1%[12.9 µM]	/	/
SMILES	Pf growth 48h	Sm TGR inh	Giardia FBPA inh	HCMV inh	Pf growth 96h
Cc1nc2sc(C(c3ccccc3)N3CCOCC3)c(O)n2n1 (stereo unspecified)	-7.3%	-5.1%	-12.5%	-1.6	-21.4%
Cc1ccc(N(CC(=O)NCCc2ccccc2)S(=O)(=O)c2c(C)noc2C)cc1	?	-4.4%	4.3%	-9.4	/
COc1cc(/C=N\NC(=O)c2ccc(-c3ccccc3)cc2)ccc1OCC(N)=O	-7.0%	0.7%	-0.7%	-25.4	-6.4%
CCCC(c1nnnn1CCc1ccccc1)N1CCC(C(N)=O)CC1 (stereo unspecified)	-16.8%	1.1%	3.9%	-29.7	4.15µM*
CC(C)C1OC(c2cccc(NC(=O)c3cccs3)c2)OCC1(C)C (stereo unspecified)	1.85µM*	6.8%	-10.7%	-21.9	?
CCCCCCCC/C=C\C/C=C\C/C=C\CCCC(=O)O	/	/	3.9%	/	/
Cc1ccccc1CNC(=O)C(=O)NCC(c1ccco1)S(=O)(=O)c1ccc(F)cc1 (stereo unspecified)	/	8.91µM*	/	-18.8	/
CCNc1ncc2nc(-c3ccc(Cl)cc3)c(=O)n(Cc3cccs3)c2n1	/	/	-0.3%	/	/
Cc1ccc(Cl)cc1N1CCN(CCCNc2ncnc3onc(-c4ccc(F)cc4)c23)CC1	/	-1.4%	/	-3.3	/
O=C(NC1CCCc2c1cnn2-c1ccc(F)cc1F)c1ccccn1 (stereo unspecified)	-7.1%	16.3%[57.1 µM]	1.7%	-39.4	1.0%
CCN(CC)CCOC(=O)c1c(C)oc2ccc(OC)cc12	13.0%	0.1%	-9.4%	-65.6*	-24.3%
Cc1ccc(/C=N/NC(=O)c2nnn(-c3nonc3N)c2-c2ccc3c(c2)OCO3)s1	0.262µM*	-3.4%	-26.7%	0.0	?
Cc1onc(-c2ccccc2)c1C(=O)Nc1ccc(Br)cc1Cl	14.7µM*	6.7%	26.6%	-16.2	2.2%
COc1ccccc1N(C)S(=O)(=O)c1ccc(C)c(C(=O)Nc2nccs2)c1	11.7µM*	-1.2%	/	-17.4	?
O=C(O)c1cccc(N2CCCC2)c1	5.7%	1.7%	-6.6%	118.2	9.28µM*
CCOCCCNC(=O)c1ccc(-c2nc(CS(=O)(=O)c3ccccc3)c(C)o2)cc1	/	?	/	-14.2	/
COC(CNC(=O)c1ccc2c(c1)ncn2-c1cccc(F)c1)OC	0.0%	2.9%	1.3%	-73.1*	?
O=C(c1noc2c1CCCC2)N1CCc2c([nH]c3ccccc23)C1c1ccccn1 (stereo unspecified)	?	-13.7%	-7.2%	-61.9*	?
Cc1ccc(C(=O)NNC(=O)c2ccc(S(=O)(=O)N3CCOCC3)cc2)cc1	10.9%	7.6%	1.4%	4.6	30.5%
CCCS(=O)(=O)NC(=O)C1(C)CCN(C(=O)c2cc(C)n(C(C)(C)C)n2)C1 (stereo unspecified)	/	/	/	35.8	/
COc1ccc(Br)cc1CN(C)CC(O)COc1ccc(Br)cc1 (stereo unspecified)	?	1.2%	9.0%	?	?
C=CCn1c(SCc2cc(C(C)=O)ccc2OCC)nc2ccccc2c1=O	?	-22.6%	4.2%	-12.4	5.86µM*
CCN1CCN(Cc2c(O)ccc3c2O/C(=C\C=C\c2ccccc2)C3=O)CC1	1.65µM*	35.5µM*	17.3%	?	?
COc1ccccc1CNC(=O)c1cc(C2CC2)nc2c1cnn2C(C)C	0.928µM*	0.1%	/	-23.4	0.738µM*
